The test system of assay [1] is Wnt5a (protein binding on small-molecule microarray). The assay is described as follows: small molecules binding Wnt5a protein – biophysical, small-molecule microarray, 635/667 nm fluorescence, primary screen (AID 1142).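 Further: fluorescence read at 667 nm with signal to noise per printed feature.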 The settings on record: 635 nm fluorescence, higher = more signal.
Assay [2] is described as follows: ATP-based viability of Huh7 replicon cells – cell-based, CellTiter-Glo luminescence, basal, 48 h, cytotoxicity control for HCV replication inhibitor project, primary screen (AID 1143).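 Further: Huh7 hepatoma cells carrying a hepatitis C replication reporter with no stimulus; test concentration not given here.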 The settings on record: higher = more signal, called active from +8 up or from −8 down.
Assay [3] can be described thus: Pseudomonas biofilm growth suppression – PAO1 strain, BacTiter-Glo luminescence, LB-PBS, primary screen (AID 1144). The conditions noted are these: P. aeruginosa PAO1 biofilm, 12 h, higher = more signal.
The nature of assay [4]: basal CRE-LacZ reporter activity in PC12 – cell-based, unstimulated, primary screen (AID 1145). The conditions noted are these: no forskolin, luminescence, 4.5 h, higher = more signal, called active from +8 up or from −8 down.
Assay [5] can be described thus: forskolin-driven CRE-LacZ activity in PC12 – cell-based, CRE-LacZ reporter, forskolin-stimulated, primary screen (AID 1146).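 Further: PC12 cells with 6xCRE LacZ reporter stimulated by forskolin 10 µM; beta-galactosidase reporter signal reflecting CREB driven transcription.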 The conditions noted are these: luminescence, 4.5 h, higher = more signal, called active from +8 up or from −8 down.
Assay [6] deals with Streptavidin (Streptomyces avidinii) (UniProt P22629). Put plainly: compounds binding control protein streptavidin – biophysical, small-molecule microarray, 635/667 nm fluorescence, artefact control for SMM compound annotation, primary screen (AID 1147).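 Further: signal reflects streptavidin binding to arrayed compounds as a control protein.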 The conditions noted are these: higher = more signal.
Assay [7] in a line: probe aInhba binding on compound microarray – biochemical, small-molecule microarray, 635/667 nm fluorescence, primary screen (AID 1148).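 Further: score merges 667nm spot fluorescence with signal-to-noise for antibody binding to printed compounds.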 The settings on record: higher = more signal.
Assay [8] concerns the target Torsin-1A (Homo sapiens) (UniProt O14656). The assay is described as follows: TOR1A wild-type binding on microarray – cell lysate, small-molecule microarray, lysate, 635/667 nm, primary screen (AID 1149). The settings on record: COS7 hTOR1A-WT lysate, 635 nm fluorescence, higher = more signal.
Assay [9] has the same target. Put plainly: torsin A mutant lysate binding on microarrays – cell lysate, small-molecule microarray, COS7 lysate, 635/667 nm fluorescence, primary screen (AID 1150).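 Further: score pools 667 nm emission and signal to noise measuring lysate protein binding.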 The conditions noted are these: COS7 hTOR1A mutant lysate, 635 nm fluorescence, higher = more signal.
Assay [10] has as its system Sonic hedgehog protein (Shh). The assay is described as follows: Sonic hedgehog microarray binding compounds – biochemical, small-molecule microarray, 635/667 nm fluorescence, primary screen (AID 1151).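 Further: Shh protein binding to compounds spotted on small-molecule microarray slides; score combines spot fluorescence intensity with signal-to-noise across triplicate slides.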 The settings on record: 635 nm fluorescence, higher = more signal.
The nature of assay [11]: optical density shifts of acrAB sulA E. coli – strain DRC41, OD650, 48 h, E. coli filamentation inducer project, primary screen (AID 1152).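 Further: E. coli MC1000 strain DRC41 lacking acrAB efflux pump and sulA.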 The settings on record: higher = more signal, called active from +8 up or from −8 down.
The nature of assay [12]: probe aLefty1 binding on compound microarray – biochemical, small-molecule microarray, 635/667 nm fluorescence, primary screen (AID 1153).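 Further: score merges spot fluorescence with signal-to-noise ratio from the scanned slide images.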 The conditions noted are these: higher = more signal.
Assay [13] is described as follows: plasmodial surface anion channel blockers, osmotic lysis – cell-based, P. falciparum Indochina, OD700, 1 h, primary screen (AID 1154). The settings on record: P. falciparum Indochina infected RBC osmotic lysis, higher = more signal, called active from +8 up or from −8 down.
Assay [14] is described as follows: plasmodial surface anion channel blockers, osmotic lysis – cell-based, P. falciparum Indochina, OD700, 2 h, primary screen (AID 1155).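 Further: lysis reports solute entry through the parasite surface anion channel PSAC.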 The settings on record: P. falciparum Indochina infected erythrocytes, higher = more signal, called active from +8 up or from −8 down.
Assay [15] in a line: changes in parasitized red cell lysis, either direction – P. falciparum Indochina, OD700, 3 h, PSAC antagonist project, primary screen (AID 1156). The conditions noted are these: P. falciparum-infected erythrocytes, osmotic lysis, higher = more signal, called active from +8 up or from −8 down.
The nature of assay [16]: plasmodial surface anion channel blockers, osmotic lysis – cell-based, P. falciparum Indochina, OD700, 18 h, primary screen (AID 1157). The settings on record: P. falciparum Indochina infected erythrocytes, osmotic lysis OD700, 18 h; higher = more signal, called active from +8 up or from −8 down.
A short description of assay [17]: S6 kinase pathway phospho-S6 level changes – cell-based, A549, cytoblot, luminescence, serum-stimulated, primary screen (AID 1158).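 Further: serum-stimulated A549 lung adenocarcinoma cells; signal is phosphorylated S6 detected by cytoblot immunostaining with HRP secondary.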 The settings on record: 5 h, higher = more signal.
Assay [18] addresses NADPH oxidase 2 (Homo sapiens) (UniProt P04839). The assay is described as follows: compounds shifting NOX2 Amplex Red fluorescence – cell-based, HEK293-NOX2, PMA-stimulated, NOX inhibitor project, primary screen (AID 1159). Further: test concentration not given here. The settings on record: 45 min, higher = more signal, called active from +8 up or from −8 down.
In assay [19] the target is NADPH oxidase 4 (Homo sapiens) (UniProt Q9NPH5). The assay is described as follows: compounds shifting NOX4 Amplex Red fluorescence – cell-based, HEK293-NOX4, tetracycline-induced, NOX inhibitor project, primary screen (AID 1160). The settings on record: HEK293-NOX4, Amplex Red H2O2 fluorescence, 45 min; higher = more signal, called active from +8 up or from −8 down.
Assay [20] concerns the target NADPH oxidase 5 (Homo sapiens) (UniProt Q96PH1). The assay is described as follows: compounds shifting NOX5 Amplex Red fluorescence – cell-based, HEK293-NOX5, NOX inhibitor project, primary screen (AID 1161). The settings on record: HEK293-NOX5, ionomycin, 45 min, higher = more signal.

We go through eight molecules from PubChem BioAssay.

Activity calls are given as the source filed them. Unless noted, how the calls were made is not given here.

Sequence of NADPH oxidase 4 (Homo sapiens) (Q9NPH5 whole entry, looked up): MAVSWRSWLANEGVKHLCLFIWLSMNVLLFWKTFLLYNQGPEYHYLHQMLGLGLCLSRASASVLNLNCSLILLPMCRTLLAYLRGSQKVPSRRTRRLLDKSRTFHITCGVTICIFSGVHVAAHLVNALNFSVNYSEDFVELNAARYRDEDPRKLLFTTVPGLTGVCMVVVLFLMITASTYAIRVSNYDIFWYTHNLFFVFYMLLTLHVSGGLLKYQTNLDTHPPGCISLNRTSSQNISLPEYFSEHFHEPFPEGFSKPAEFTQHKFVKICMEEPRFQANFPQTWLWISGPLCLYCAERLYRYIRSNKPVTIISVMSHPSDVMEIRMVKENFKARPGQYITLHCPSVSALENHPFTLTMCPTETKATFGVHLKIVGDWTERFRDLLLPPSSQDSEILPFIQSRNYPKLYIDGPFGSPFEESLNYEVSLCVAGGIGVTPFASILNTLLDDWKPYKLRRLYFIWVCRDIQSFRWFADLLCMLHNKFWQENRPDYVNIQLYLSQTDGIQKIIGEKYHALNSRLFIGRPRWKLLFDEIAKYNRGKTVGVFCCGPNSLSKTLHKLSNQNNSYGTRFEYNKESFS
Sequence of Streptavidin (Streptomyces avidinii) (P22629 whole entry, looked up): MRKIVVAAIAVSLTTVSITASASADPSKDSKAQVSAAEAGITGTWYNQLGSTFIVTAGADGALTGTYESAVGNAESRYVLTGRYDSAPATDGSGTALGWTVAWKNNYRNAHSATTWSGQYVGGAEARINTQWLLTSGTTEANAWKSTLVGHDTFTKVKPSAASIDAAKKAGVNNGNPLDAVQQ
Sequence of NADPH oxidase 2 (Homo sapiens) (P04839 whole entry, looked up): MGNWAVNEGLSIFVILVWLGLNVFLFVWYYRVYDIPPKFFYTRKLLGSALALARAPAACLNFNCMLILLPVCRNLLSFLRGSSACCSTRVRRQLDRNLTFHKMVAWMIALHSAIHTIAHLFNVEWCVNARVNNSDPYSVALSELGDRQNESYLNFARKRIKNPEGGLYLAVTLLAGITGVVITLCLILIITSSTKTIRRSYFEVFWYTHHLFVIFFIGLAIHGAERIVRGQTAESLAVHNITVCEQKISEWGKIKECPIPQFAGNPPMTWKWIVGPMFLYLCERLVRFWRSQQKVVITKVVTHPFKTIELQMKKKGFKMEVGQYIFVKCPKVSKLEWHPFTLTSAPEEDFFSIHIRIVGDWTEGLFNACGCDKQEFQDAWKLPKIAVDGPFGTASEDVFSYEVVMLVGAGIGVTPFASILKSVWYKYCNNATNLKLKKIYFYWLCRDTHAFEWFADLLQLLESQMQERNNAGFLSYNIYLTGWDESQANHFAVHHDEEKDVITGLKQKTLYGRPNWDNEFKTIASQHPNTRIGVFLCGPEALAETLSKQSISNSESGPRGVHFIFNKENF
Sequence of Torsin-1A (Homo sapiens) (O14656 whole entry, looked up): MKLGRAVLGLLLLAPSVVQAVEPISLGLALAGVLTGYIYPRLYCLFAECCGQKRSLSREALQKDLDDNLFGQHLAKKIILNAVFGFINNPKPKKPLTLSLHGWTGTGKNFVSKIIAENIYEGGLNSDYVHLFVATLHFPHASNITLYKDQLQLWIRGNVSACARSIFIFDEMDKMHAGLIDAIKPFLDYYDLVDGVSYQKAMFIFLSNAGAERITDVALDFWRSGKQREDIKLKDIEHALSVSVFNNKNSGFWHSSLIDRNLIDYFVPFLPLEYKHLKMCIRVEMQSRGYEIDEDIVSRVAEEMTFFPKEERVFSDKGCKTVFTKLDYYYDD
Sequence of NADPH oxidase 5 (Homo sapiens) (Q96PH1 whole entry, looked up): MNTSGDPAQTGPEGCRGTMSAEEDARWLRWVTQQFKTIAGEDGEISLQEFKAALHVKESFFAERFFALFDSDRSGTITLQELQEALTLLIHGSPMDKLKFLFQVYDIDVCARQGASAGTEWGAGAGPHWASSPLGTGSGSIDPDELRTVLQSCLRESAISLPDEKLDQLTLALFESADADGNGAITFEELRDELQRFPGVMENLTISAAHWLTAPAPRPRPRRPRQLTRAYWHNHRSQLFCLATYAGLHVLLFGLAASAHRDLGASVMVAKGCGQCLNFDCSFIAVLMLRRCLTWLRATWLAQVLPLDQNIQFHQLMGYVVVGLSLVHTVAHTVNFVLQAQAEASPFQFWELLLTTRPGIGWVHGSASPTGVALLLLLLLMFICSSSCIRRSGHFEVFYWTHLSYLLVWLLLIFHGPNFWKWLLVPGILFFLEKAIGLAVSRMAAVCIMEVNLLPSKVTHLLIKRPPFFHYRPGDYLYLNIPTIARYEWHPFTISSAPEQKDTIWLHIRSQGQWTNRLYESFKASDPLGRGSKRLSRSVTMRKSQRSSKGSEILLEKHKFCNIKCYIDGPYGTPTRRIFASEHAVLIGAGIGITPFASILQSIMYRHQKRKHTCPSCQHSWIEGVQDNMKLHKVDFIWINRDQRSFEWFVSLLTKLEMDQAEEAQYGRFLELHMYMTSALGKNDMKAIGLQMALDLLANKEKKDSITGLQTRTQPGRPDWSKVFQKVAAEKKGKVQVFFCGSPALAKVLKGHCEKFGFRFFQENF

In the case of `C[N+](C)(C)CCCC[C@@H]1NC(=O)[C@@H]2C[C@H](C(=O)NCCCCCNC(=O)CS)[C@H](c3cccc(OCCO)c3)N2C1=O`, the composite z-score in assay [1] is 0.623; in assay [6], 0.0879; in [7] it was 0.0636; with Torsin-1A (Homo sapiens) [8], 0.628; with Torsin-1A (Homo sapiens) [9] it was 0.186; in [10] it was 1.38. This molecule also registered a composite z-score in [12] of -0.0061. Also, the z-score was -0.192 (inactive) in assay [2]; 0.152 (inactive) in [3]; 0.688 (inactive) in [4]; 0.478 (inactive) in assay [5]; 0.724 (inactive) in [11]; 3.64 (inactive) in assay [13]. The z-score is 0.813 (inactive) in [14]; -1.78 (inactive) in [15]; 0.718 (inactive) in [16]; 0.596 in assay [17]; 1.54 (inactive) in assay [18]; 0.433 (inactive) in assay [19]. In addition, the z-score in assay [20] was found to be 0.711.
With `C[C@]12C(=O)N(CCCO)[C@@H]3C(=O)N(c4ccc(Cl)cc4)CC=CC31O[C@@H]1/C=C\CCCOC(=O)C12` (stereo not given in full), the composite z-score in assay [1] is -0.408; in assay [6], -1.19; in assay [7] it was -0.218; with Torsin-1A (Homo sapiens) [8] it was -1.88; with Torsin-1A (Homo sapiens) [9], -1.13; in assay [10], 0.399. This molecule registered a composite z-score in [12] of -0.0203. Further, the z-score in [2] was 0.231 (inactive); in assay [3] it was 0.993 (inactive); in assay [4], -0.212 (inactive); in assay [5] it was -0.221 (inactive); in assay [11], -0.511 (inactive); in assay [13], 1.29 (inactive). For the same molecule, the z-score in assay [14] is 0.396 (inactive); in [15], -0.423 (inactive); in [16] it was 0.211 (inactive); in assay [17], -0.332; in assay [18] it was 1.53 (inactive); in assay [19], 0.84 (inactive). Besides, in [20], the z-score stood at 2.71.
On to `CC1=C2[C@@H](CCc3ccccc3)OB(O)C[C@@H]2[C@@H]2C(=O)C=CC(=O)[C@@H]2C1`, for which the composite z-score in assay [1] was 0.135; in assay [6], 0.537; in [7] it was -0.0873; with Torsin-1A (Homo sapiens) [8], 0.355; with Torsin-1A (Homo sapiens) [9], 0.474; in assay [10], 1.44. This molecule registered a composite z-score in [12] of 0.0402. The z-score was -0.894 (inactive) in assay [2]; 0.0958 (inactive) in assay [3]; 14.1 (active) in assay [4]; 28.4 (active) in assay [5]; -0.23 (inactive) in assay [11]; 2.27 (inactive) in assay [13]. For the same molecule, the z-score in assay [14] was 0.229 (inactive); in assay [15], 0.236 (inactive); in [16], 0.182 (inactive); in assay [17], 0.166; in assay [18] it was -0.128 (inactive); in assay [19], -2 (inactive). The z-score in assay [20] is -3.15.
In the case of `O=[N+]([O-])c1ccc(C[n+]2ccc(-c3ccc(CO)cc3)cc2)o1`, the composite z-score was -0.0922 in [1]; 0.85 in assay [6]; 0.0816 in assay [7]; -0.078 with Torsin-1A (Homo sapiens) [8]; 0.0063 in the assay with Torsin-1A (Homo sapiens) [9]; 1.44 in assay [10]. Also, in [12], the composite z-score is -0.0764. Also, the z-score in assay [2] is -1.13 (inactive); in assay [3], -0.42 (inactive); in [4] it was -0.464 (inactive); in assay [5], 0.239 (inactive); in [11] it was -1.32 (inactive); in assay [13] it was 1.34 (inactive). Further, the z-score in assay [14] was 0.199 (inactive); in [15], 0.495 (inactive); in assay [16], -0.139 (inactive); in assay [17], -0.103; in assay [18], 0.0654 (inactive); in assay [19], -0.765 (inactive). Besides, in assay [20], the z-score was -3.73.
As for `CCCC=C(CCC)[C@@H](NS(=O)(=O)CC)c1ccccc1`, the composite z-score in [1] is 0.356; in assay [6] it was 1.08; in assay [7] it was 0.279; with Torsin-1A (Homo sapiens) [8], 0.252; with Torsin-1A (Homo sapiens) [9], 0.0756; in assay [10], -0.324. This molecule gave a composite z-score in [12] of 0.443. The z-score is -2.11 (inactive) in [2]; 0.932 (inactive) in assay [3]; 0.59 (inactive) in assay [4]; 1.16 (inactive) in assay [5]; -1.84 (inactive) in assay [11]; 0.19 (inactive) in [13]. In addition, the z-score in assay [14] was -0.0273 (inactive); in [15], -1.28 (inactive); in [16] it was 0.716 (inactive); in [17], -0.259; in assay [18], -1.32 (inactive); in assay [19], -2.4 (inactive). For the same molecule, the z-score in assay [20] came out at 2.02.
In the case of `COC(=O)[C@@]1(Cc2ccc(F)cc2)[C@H]2c3cc(C(=O)N(C)C)n(CCSCCO)c3C[C@H]2CN1C(=O)c1ccccc1`, the composite z-score was -0.0292 in [1]; 0.352 in assay [6]; -0.0001 in assay [7]; 0.0627 in the assay with Torsin-1A (Homo sapiens) [8]; 0.387 in the assay with Torsin-1A (Homo sapiens) [9]; -0.509 in assay [10]. The composite z-score in [12] is -0.0901. The z-score in assay [2] is -0.259 (inactive); in [3], -0.482 (inactive); in [4], -0.565 (inactive); in [5] it was 0.222 (inactive); in assay [11], -0.683 (inactive); in assay [13], 0.621 (inactive). In addition, the z-score in assay [14] is -0.383 (inactive); in [15], -0.662 (inactive); in [16], 0.397 (inactive); in [17], -0.426; in assay [18] it was 0.746 (inactive); in [19] it was -0.303 (inactive). Moreover, the z-score in assay [20] was -0.572.
`COC(=O)C(CC#Cc1ccc2c(c1)[C@]1(C(=O)N2)[C@H](c2ccccc2OCCO)N2[C@H](c3ccccc3)[C@H](c3ccccc3)OC(=O)[C@H]2[C@@H]1C(=O)Nc1nc2ccccc2s1)C(=O)OC`: the composite z-score in assay [1] worked out at 0.384; in [6] it was 0.762; in assay [7], 0.0633; in the assay with Torsin-1A (Homo sapiens) [8] it was 0.283; in the assay with Torsin-1A (Homo sapiens) [9], 0.24; in assay [10], 1.46. This molecule also returned a composite z-score in assay [12] of 0.361. Further, the z-score in assay [2] is -2.07 (inactive); in assay [3] it was -0.827 (inactive); in assay [4], 1.21 (inactive); in [5], 1.53 (inactive); in [11] it was -1.2 (inactive); in assay [13] it was 4.68 (inactive). For the same molecule, the z-score in [14] was 1.71 (inactive); in assay [15] it was 0.103 (inactive); in [16] it was 1.77 (inactive); in [17], 0.334; in assay [18], 1.04 (inactive); in assay [19] it was 0.517 (inactive). The z-score in assay [20] was 0.545.
In the case of `CCOC(=O)C[C@H]1[C@H](OC(=O)c2ccc(C(=O)c3ccccc3)cc2)[C@@H](NC(=O)C2CCCCC2)c2cc(OCCCO)ccc2N1C(=O)Cc1ccc(OC)cc1`, the composite z-score in assay [1] stood at 0.354; in assay [6], 0.519; in assay [7] it was 0.0497; with Torsin-1A (Homo sapiens) [8] it was 0.192; with Torsin-1A (Homo sapiens) [9], 1.24; in assay [10], 0.761. For the same molecule, in assay [12], the composite z-score was 0.271. The z-score in [2] is -0.281 (inactive); in assay [3], 0.193 (inactive); in assay [4] it was 1.24 (inactive); in assay [5] it was -0.0721 (inactive); in assay [11], 0.522 (inactive); in [13], 2.32 (inactive). Moreover, the z-score was 0.744 (inactive) in assay [14]; 0.0357 (inactive) in assay [15]; -0.206 (inactive) in [16]; 0.0093 in [17]; -1.38 (inactive) in assay [18]; 0.626 (inactive) in [19]. The z-score in [20] worked out at 1.74.
